# Results from PubChem BioAssay AID1460 (National Center for Advancing Translational Sciences (NCATS), 2008).
# The whole screen tested about 270,000 compounds, of which about 5,800 (2.1%) were called active. Another 16% or so got no clear call; they are omitted. Calls follow the shape of the dose curve; as a rule, active = well fitted inhibition curve with a large enough effect; inconclusive = small, poorly fitted or top-dose-only effect; inactive = flat fitted curve, though single readings scatter. Shown is part of a subset that was picked to be rich in actives.
# Target: Microtubule-associated protein tau (Homo sapiens) (UniProt P10636)
# Sequence (P10636 561-689 P618L limits assumed): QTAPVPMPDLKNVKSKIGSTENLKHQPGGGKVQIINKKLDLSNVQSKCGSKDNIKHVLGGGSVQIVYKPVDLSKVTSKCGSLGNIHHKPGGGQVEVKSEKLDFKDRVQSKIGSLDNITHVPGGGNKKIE
# Experiment: qHTS for Inhibitors of Tau Fibril Formation, Thioflavin T Binding; also: nearly all actives have a fitted effect of over 55% in size
# Conditions: recombinant tau K18 P301L, heparin-induced fibrillization, ThT fluorescence; series mostly up to 57.4 µM; activity, negative = inhibition: at the top concentration
# Summary of the method: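 Fibril formation assay: tau K18 P301L at 15 uM with trace Alexa 594 label, heparin inducer 20 uM, pH 7 sodium acetate buffer, 37 C for 6 hr; endpoint ThT signal.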
# % is scaled to controls: 0 for no effect and ±100 for the full control effect; potency is read from the fitted curve at half-maximal effect.
SMILES,"activity, negative = inhibition",Potency
CCN1CCc2c(C#N)c(NCc3ccccc3)nc(NCCO)c2C1,,22.4 µM (active)
COc1cccc(NC(=O)c2ccc3nc(CCc4ccccc4)oc3c2)c1,-15.7% (inactive),
COc1ccc(CNC(=O)CSc2nc3ccccc3nc2Cc2ccccc2)cc1,0.19% (inactive),
O=C(CCl)NNc1cccc(Cl)n1,,14.1 µM (active)
CCc1c(C)sc(NC(=O)/C=C/c2ccc3c(c2)OCO3)c1C(=O)OC,8.02% (inactive),
CCc1ccc(NC(=O)CSc2nc3c([nH]c4ccccc43)c(=O)n2-c2cccc(OC)c2)cc1,13.6% (inactive),
O=C(CSCc1cnn(-c2ccccc2)c1-n1cccc1)NCc1ccc(Cl)cc1,-1.21% (inactive),
CCCn1ccc2c(OCC(=O)NCc3ccc(F)cc3)cccc2c1=O,-9.18% (inactive),
O=C(O)Cc1sc(-c2ccc(C(=O)O)cc2)nc1-c1ccccc1,2.5% (inactive),
NS(=O)(=O)c1ccc(NC(=S)NC(=O)c2cccc(Br)c2)cc1,-1.11% (inactive),
Cc1cc(C)cc(NC(=O)c2cnc3sc(N4CCCC4)nn3c2=O)c1,3.36% (inactive),
COc1ccc(C2C(=O)N(C3CCCCC3)CC(=O)N2Cc2ccccc2Cl)cc1OC (centres undefined),2.26% (inactive),
O=C(/C=C/c1ccc(Cl)c([N+](=O)[O-])c1)c1ccc(O)cc1,,15.8 µM (active)
CC(=O)N1CCN(c2ccc(NCc3ccc(C(C)C)cc3)cc2)CC1,,12.6 µM (active)
C/C(=N\NC(=O)c1cccnc1)c1ccc(-c2ccccc2)cc1,-9.51% (inactive),
CCc1cccc(NC(=O)c2cnc(N3CCOCC3)c3ccccc23)c1,-10.2% (inactive),
Cc1cc(C(=O)N/N=C/c2ccc(N3CCOCC3)cc2)c(C)o1,,3.98 µM (active)
O=[N+]([O-])c1cccc(S(=O)(=O)N2CCCCCC2)c1,-12.3% (inactive),
Cc1nc(NNC(=O)c2ccccc2)cc(-c2ccccc2)n1,-2.19% (inactive),
Cc1cccc(S(=O)(=O)CC(=O)Nc2nc(-c3ccccc3)cs2)c1,-17.8% (inactive),
NC(=O)c1sc2nc3c(c(-c4ccccc4)c2c1N)CCC3,-18% (inactive),
CCCCc1nc(NCc2ccccc2)c(C#N)c2c1CCCC2,-11.9% (inactive),
c1ccc(Nc2nc(-c3ccncc3)cs2)nc1,-22.3% (inactive),
COc1ccc(/C=C2\SC(=S)N(CC(=O)NNC(=O)c3ccncc3)C2=O)cc1,-17.1% (inactive),
COc1ccc(Cn2ccn(CC(=O)Nc3cc(C)ccc3C)c(=O)c2=O)cc1,-16.1% (inactive),
CC(=O)Oc1c2c(c3c(c1CC=C(C)C)O[C@@]14C(=CC5CC1C(C)(C)OC4(C/C=C(\C)C(=O)O)C5=O)C3=O)OC(C)(CCC=C(C)C)C=C2 (some centres undefined),,31.6 µM (active)
O=C(Cc1ccc(F)cc1)N/N=C/c1ccc2c(c1)OCO2,6.78% (inactive),
COc1ccc(-c2nc3scc(CCNS(=O)(=O)c4cc(F)ccc4OC)n3n2)cc1OC,-10.1% (inactive),
S=C(c1ccc(-c2ccccc2)o1)N1CCCCC1,,15.8 µM (active)
